Measurements: the supplement of paper PMC6607015
Where a name gives a salt, the structure may show the parent alone.

Test system: HeLa MZ
Experiment: whole-cell filipin (free cholesterol) integrated intensity, Z-score; higher = more cholesterol staining
Conditions: compound concentration in added solution (µM; 5 µl added to 20 µl cells): 10; 18 h
Method in brief: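 In duplicate 384-well imaging plates, 3,500 HeLa MZ or A431 cells in 20 µl per well were seeded onto 5 µl of 10 µM compound solution. The cells were incubated for 18 h, fixed in 4% PFA and stained with 6C4 anti-LBPA antibody, filipin, propidium iodide and CellTracker green before four 20× images were acquired per well. Values are AcuityXpress-normalised Z-scores of per-cell integrated LBPA or filipin intensity, obtained by MetaXpress segmentation over the whole cell or in LBPA endosomes.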

Structure (SMILES) | whole-cell filipin (z-score)
N[C@H]1CONC1=O [(S)-(-)-Cycloserine] | -0.221
O=C(c1ccc(F)cc1)C1CCN(CCn2c(=O)[nH]c3ccccc3c2=O)CC1 [Ketanserin tartrate hydrate] | 0.523
C[N+](C)(CCOc1ccccc1)Cc1ccccc1.O=C([O-])c1cc2ccccc2cc1O [Bephenium hydroxynaphthoate] | -0.145
O=C1CCc2ccc(OCCCCN3CCN(c4cccc(Cl)c4Cl)CC3)cc2N1 [Aripiprazole] | 2.45
Nc1nc(F)nc2c1ncn2[C@@H]1O[C@H](CO)[C@@H](O)[C@@H]1O [Fludarabine] | 1.82
CN1CCc2cccc3c2[C@H]1Cc1ccc(O)c(O)c1-3 [R(-) Apomorphine hydrochloride hemihydrate] | -1.57
C[C@]12CCC(=O)C=C1C=C[C@@H]1[C@@H]2CC[C@@]2(C)[C@H]1CC[C@@]21CCC(=O)O1 [Canrenone] | 1.37
CN(C)[C@@H]1C(O)=C(C(N)=O)C(=O)[C@@]2(O)C(O)=C3C(=O)c4c(O)cccc4[C@@](C)(O)[C@H]3C[C@@H]12 [Tetracycline hydrochloride] | -0.867
Cc1onc(-c2c(F)cccc2Cl)c1C(=O)N[C@@H]1C(=O)N2[C@@H]1SC(C)(C)[C@@H]2C(=O)O [Flucloxacillin sodium] | -0.558
CC1(C)S[C@@H]2[C@H](NC(=O)Cc3ccccc3)C(=O)N2[C@H]1C(=O)O [Benzylpenicillin sodium] | 2.18
COc1ccc2c(c1)C(=O)N(CCc1ccc(S(=O)(=O)NC(=O)NC3CCCCC3)cc1)C(=O)C2(C)C [Gliquidone] | -0.511
CCCCC[C@H](O)/C=C/[C@@H]1[C@@H](C/C=C\CCCC(=O)O)[C@@H](O)C[C@H]1O [Dinoprost trometamol] | -0.582
CCN(Cc1ccncc1)C(=O)C(CO)c1ccccc1 (stereo unspecified) [Tropicamide] | -0.974
CCN(CC)CCOc1ccc(C(=C(Cl)c2ccccc2)c2ccccc2)cc1 [Clomiphene citrate (Z,E)] | 1.03
CC(=O)c1ccc2c(c1)N(CCCN(C)C)c1ccccc1S2 [Acetopromazine maleate salt] | -0.149
Cn1c(=O)c2c(ncn2CC(O)CO)n(C)c1=O (stereo unspecified) [Diprophylline] | -0.852
